From PubChem BioAssay (NCI) come the findings set out here.

The panel holds about 83,000 compounds, 20% with a hit somewhere; the sample as a whole holds those more often.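 Cell lines were cultured in 96-well plates, exposed to a single compound concentration, and assessed for percent growth 48 hours later.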 A number with no mark means an inactive call. Active and inactive are the calls of the source. How the source made its calls: active means growth percent below 10; inactive means the rest.

The first test concerns RXF 393 renal. The experiment in a line: NCI-60 one-dose screen, 48 h (100 = growth as untreated, 0 = no growth, -100 = all killed). The note with it: 10 µM unless noted.
Regarding `CCCCCCNc1cc(C)nc2ccc(OC)cc12`, the growth was 61.2%. Same read-out and setting: then `Cc1ccc(C)c2c1C(=O)OC2=O`, with 127%; and `CCN(CC)CCCNC(=O)c1ccc(N)cc1O`, with 91.3%; and `O=[N+]([O-])c1ccc(-c2cc3c(Nc4ccc(OCc5cccc(Cl)c5)c(Cl)c4)ncnc3s2)cc1`, with 85.3%. `COC(=O)Nc1nc2ccc(C(=O)C3CC3)cc2[nH]1`: the growth is 4.26% (active). `CCOC(=O)C(O)C(O)(c1ccccc1)c1ccccc1` (configuration not stated): the growth was 113%. The same measure, in the same setting: then `N#Cc1cnn2c(-c3ccc(Cl)cc3)nc(NC3CC3)nc12`, with 93.7%; and `O=C(C[C@@]1(O)C(=O)Nc2c(Cl)ccc(Cl)c21)c1ccc(C2CC2)cc1`, with -10% (active). On the same count and under the same terms, under `CN(CCC(=O)/C(=C\c1ccccc1)c1ccc(Cl)cc1)Cc1ccccc1` stands -29.3% (active); under `CC1=NN(c2cccc(Cl)c2)C(=O)/C1=C\c1cn(CC(O)CN2CCCCC2)c2ccccc12` (configuration not stated), 67.1%.

As for `O=C(NCOC(O)C(Cl)(Cl)Cl)NCOC(O)C(Cl)(Cl)Cl` (configuration not stated), the growth was 125%.

For `Cc1nn(-c2ccccc2)c2c1C(c1ccc([N+](=O)[O-])cc1)C(C#N)=C(N)O2` (configuration not stated), the growth was 99.2%. The same measure, in the same setting: under `O=[N+]([O-])c1ccccc1C(O)Cc1ccc2ccccc2n1` (configuration not stated) stands 91.2%. Take `N#Cc1cnn2c(-c3ccc(Cl)cc3)nc(NCCc3ccccc3)nc12`: the growth is 116%.

Regarding `CCOC(=O)C(=CNc1ccccc1[N+](=O)[O-])C(=O)OCC`, the growth was 104%. `Cc1ccc(NSc2ccccc2[N+](=O)[O-])cc1`: the growth was -6.02% (active). On the same count and under the same terms, under `CN(C)CCC(O)(Cc1ccccc1)c1ccccc1` (configuration not stated) stands 117%. As for `CCOc1cc(N)ccc1C(=O)NCCCN(CC)CC`, the growth is 90.7%. Take `COc1ccc(-c2nnc(SCC(=O)NC3=NN=C(c4ccccc4)CS3)o2)cc1`: the growth was 117%. As for `C#C[C@]1(O)CC[C@H]2[C@@H]3CC=C4c5sc(N=C(N)N)nc5CC[C@]4(C)[C@H]3CC[C@@]21C`, the growth was -56.6% (active).

For the compound `CCCCCCCCN(CCCCCCCC)C(=N)c1ccnc2ccccc12`, the growth is -87.8% (active). As to `COc1cc(-c2ccc(N=Nc3c(O)c(C(=O)Nc4ccccc4OC)cc4ccccc34)c(OC)c2)ccc1N=Nc1c(O)c(C(=O)Nc2ccccc2OC)cc2ccccc12`, the growth was 93.1%. As to `O=C1c2ccccc2C2(c3ccc(O)cc3)c3ccccc3Oc3cccc1c32` (configuration not stated), the growth was 11%. As for `Cc1c(Cl)cccc1NS(=O)(=O)c1ccccc1`, the growth was 95.3%. Regarding `CN(C)c1cnccn1`, the growth is 94.5%.

With `Fc1ccc(Nc2nc3nonc3nc2Nc2ccc(F)cc2)cc1`, the growth is 9.9% (active). The same measure, in the same setting: under `Cc1nc2ccccc2c(/C=C/c2ccc(Cl)cc2)c1C(=O)/C=C/c1ccc(Cl)cc1` stands -72.4% (active). `Fc1ccc(Nc2nc(Nc3ccc(-c4nc5ccccc5[nH]4)cc3)c3cn[nH]c3n2)cc1`: the growth was 76.2%. Still for that read-out and setting: then `Nc1ccc(-c2cc3c(Nc4ccc(OCc5cccc(F)c5)c(Cl)c4)ncnc3s2)cc1`, with 52.5%; and `O=[N+]([O-])c1ccc(-c2cc3c(Nc4ccc(Cl)c(C(F)(F)F)c4)ncnc3s2)cc1`, with 5.99% (active). In the case of `O=[N+]([O-])c1ccc(-c2cc3c(Nc4ccc(Sc5nc6ccccc6s5)c(Cl)c4)ncnc3s2)cc1`, the growth is 68.8%. For the compound `CCOC(=O)N1CCc2c(sc3c2C(=O)N[C@H](c2ccc(OC)cc2)N3)C1`, the growth was 113%. With `Cc1cn(C2CCCCC2)c(=O)[nH]c1=O`, the growth was 113%.

Regarding `Cc1csc(NC(=O)c2sc3nc(-c4cccs4)ccc3c2N)n1`, the growth is 107%. With `Clc1ccc(-c2nc(NCCc3ccccc3)nc3c(NCCc4ccccc4)cnn23)cc1`, the growth is 94.7%. On to `Cc1nc(C)c(-c2nn3c(-c4cccc(F)c4)nnc3s2)s1`, for which the growth is 96.3%. The same measure, in the same setting: then `COc1ccc(-c2nnc(-c3ccc4c(c3)nc(-c3ccccc3)n4C3CCCCC3)o2)cc1`, with 97.3%. Same read-out and setting: under `Cc1cc2c(F)c(Oc3ncnc(Nc4ccc(N5C[C@@H](C)N[C@@H](C)C5)cc4)c3C#N)cc(F)c2[nH]1` stands -25.7% (active); under `CCN(CC)CCCNC(=O)c1ccc(N)cc1`, 110%.

Another test has as its system SF-268 CNS. The description is as above. The following applies: 10 µM unless noted.
Regarding `CCCCCCNc1cc(C)nc2ccc(OC)cc12`, the growth is 93.2%. Still for that read-out and setting: under `Cc1ccc(C)c2c1C(=O)OC2=O` stands 98.8%; under `CCN(CC)CCCNC(=O)c1ccc(N)cc1O`, 93.8%; under `O=[N+]([O-])c1ccc(-c2cc3c(Nc4ccc(OCc5cccc(Cl)c5)c(Cl)c4)ncnc3s2)cc1`, 76.1%. `COC(=O)Nc1nc2ccc(C(=O)C3CC3)cc2[nH]1`: the growth was 29.7%. For the compound `CCOC(=O)C(O)C(O)(c1ccccc1)c1ccccc1` (configuration not stated), the growth is 95.4%. `N#Cc1cnn2c(-c3ccc(Cl)cc3)nc(NC3CC3)nc12`: the growth is 84.4%. Consider `O=C(C[C@@]1(O)C(=O)Nc2c(Cl)ccc(Cl)c21)c1ccc(C2CC2)cc1`, for which the growth was 54.8%.

`CN(CCC(=O)/C(=C\c1ccccc1)c1ccc(Cl)cc1)Cc1ccccc1`: the growth is 5.31% (active). In the case of `CC1=NN(c2cccc(Cl)c2)C(=O)/C1=C\c1cn(CC(O)CN2CCCCC2)c2ccccc12` (configuration not stated), the growth was 72.6%. For the compound `O=C(NCOC(O)C(Cl)(Cl)Cl)NCOC(O)C(Cl)(Cl)Cl` (configuration not stated), the growth is 105%.

In the case of `Cc1nn(-c2ccccc2)c2c1C(c1ccc([N+](=O)[O-])cc1)C(C#N)=C(N)O2` (configuration not stated), the growth is 108%. Same read-out and setting: under `O=[N+]([O-])c1ccccc1C(O)Cc1ccc2ccccc2n1` (configuration not stated) stands 93.1%; under `N#Cc1cnn2c(-c3ccc(Cl)cc3)nc(NCCc3ccccc3)nc12`, 92.2%; under `CCOC(=O)C(=CNc1ccccc1[N+](=O)[O-])C(=O)OCC`, 105%. With `Cc1ccc(NSc2ccccc2[N+](=O)[O-])cc1`, the growth was 48.7%. As for `CCOc1cc(N)ccc1C(=O)NCCCN(CC)CC`, the growth was 103%. The same measure, in the same setting: then `COc1ccc(-c2nnc(SCC(=O)NC3=NN=C(c4ccccc4)CS3)o2)cc1`, with 94.2%; and `C#C[C@]1(O)CC[C@H]2[C@@H]3CC=C4c5sc(N=C(N)N)nc5CC[C@]4(C)[C@H]3CC[C@@]21C`, with -15% (active).

On to `CCCCCCCCN(CCCCCCCC)C(=N)c1ccnc2ccccc12`, for which the growth was -71.8% (active). As for `COc1cc(-c2ccc(N=Nc3c(O)c(C(=O)Nc4ccccc4OC)cc4ccccc34)c(OC)c2)ccc1N=Nc1c(O)c(C(=O)Nc2ccccc2OC)cc2ccccc12`, the growth was 87.5%. For `O=C1c2ccccc2C2(c3ccc(O)cc3)c3ccccc3Oc3cccc1c32` (configuration not stated), the growth is 40.3%. Turning to `Cc1c(Cl)cccc1NS(=O)(=O)c1ccccc1`, the growth is 104%.

As to `CN(C)c1cnccn1`, the growth is 91.6%.

Turning to `Fc1ccc(Nc2nc3nonc3nc2Nc2ccc(F)cc2)cc1`, the growth is 18.5%.

Take `Cc1nc2ccccc2c(/C=C/c2ccc(Cl)cc2)c1C(=O)/C=C/c1ccc(Cl)cc1`: the growth is 25.8%. In the case of `Fc1ccc(Nc2nc(Nc3ccc(-c4nc5ccccc5[nH]4)cc3)c3cn[nH]c3n2)cc1`, the growth was 75.1%. Same read-out and setting: then `Nc1ccc(-c2cc3c(Nc4ccc(OCc5cccc(F)c5)c(Cl)c4)ncnc3s2)cc1`, with 52.1%; and `O=[N+]([O-])c1ccc(-c2cc3c(Nc4ccc(Cl)c(C(F)(F)F)c4)ncnc3s2)cc1`, with 24.3%; and `O=[N+]([O-])c1ccc(-c2cc3c(Nc4ccc(Sc5nc6ccccc6s5)c(Cl)c4)ncnc3s2)cc1`, with 39.4%.

As to `CCOC(=O)N1CCc2c(sc3c2C(=O)N[C@H](c2ccc(OC)cc2)N3)C1`, the growth is 101%.

With `Cc1cn(C2CCCCC2)c(=O)[nH]c1=O`, the growth is 108%. The same measure, in the same setting: then `Cc1csc(NC(=O)c2sc3nc(-c4cccs4)ccc3c2N)n1`, with 102%; and `Clc1ccc(-c2nc(NCCc3ccccc3)nc3c(NCCc4ccccc4)cnn23)cc1`, with 35.1%; and `Cc1nc(C)c(-c2nn3c(-c4cccc(F)c4)nnc3s2)s1`, with 97.6%.

Regarding `COc1ccc(-c2nnc(-c3ccc4c(c3)nc(-c3ccccc3)n4C3CCCCC3)o2)cc1`, the growth is 71.2%. Same read-out and setting: under `Cc1cc2c(F)c(Oc3ncnc(Nc4ccc(N5C[C@@H](C)N[C@@H](C)C5)cc4)c3C#N)cc(F)c2[nH]1` stands 29.3%; under `CCN(CC)CCCNC(=O)c1ccc(N)cc1`, 102%.
